# Assay results from PubChem BioAssay AID588397 (National Center for Advancing Translational Sciences (NCATS), 2011).
# Values joined by “and” are separate entries in the source; they are usually repeats but may differ in a detail not shown here. Identical values can stand only once. In all, about 1,300 compounds went through this assay and about 1,000 (77%) were called active. Inconclusive results (about 7%) are left out. The call rests on the fitted dose curve; in most records, active means well fitted inhibition curve with a large enough effect; inconclusive means small, poorly fitted or top-dose-only effect; inactive means no such curve, though single readings can be large or run the other way. The set was probably picked from earlier hits. This is one part of the list.
# Assay: qHTS of small molecules that selectively kill Giardia lamblia: Hit Validation.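 Further: viability measured as ATP content by luminescence so killing lowers signal; trophozoites exposed to compounds for 48 h anaerobically at 37 °C; nearly all actives have a fitted effect of over 65% in size.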
# Details: Giardia lamblia trophozoite viability, dose-response; series mostly up to 38.3 µM; activity change, negative = killing: at the top concentration
# Summary of the method: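 Trophozoites 100 cells/well + cpd; 48 hrs, 37 deg C, anaerobic. ATPLite 1-Step added, 15-30 min RT, luminescence read (ATP-based viability).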
# On the % scale 0 is the no-effect control and ±100 the full control effect; potency means the concentration at half of the fitted maximal effect.
Structure (SMILES),"activity change, negative = killing",Potency
COc1cc2nc(N3CCN(c4cc(C)ccc4C)CC3)nc(N)c2cc1OC,,4.1 µM (active)
O=C(N/N=C/c1ccc([N+](=O)[O-])o1)c1sc2ccccc2c1Cl,,1.3 µM (active)
O=C(NCCCO)c1cc([N+](=O)[O-])cc2c1C=Cc1ccccc1O2,,11.6 µM (active)
O=C(Nc1cccc2ncccc12)c1ccc([N+](=O)[O-])o1,,0.918 µM (active)
O=[N+]([O-])c1ccc(/C=N/n2c(CO)nc3ccccc32)s1,,0.65 µM (active)
COc1ccc2nc(NC(=O)c3ccc([N+](=O)[O-])o3)sc2c1,,0.918 µM (active)
Cc1ccc(CNC(=O)c2cc(S(=O)(=O)N3CCOCC3)cn2C)cc1,-15.8% (inactive),
Cc1ncc([N+](=O)[O-])n1CCOC(=O)NC(NCc1cccnc1)C(Cl)(Cl)Cl (stereo not drawn),,0.46 µM (active)
O=C(NC1CCCCC1)c1ccc([N+](=O)[O-])o1,,1.63 µM (active)
CCOC(=O)c1c(C)[nH]c2c1-c1ccccc1C(=O)C2=O,,4.1 µM (active)
Cc1nc2c(ccc3nc(NC(=O)c4ccc5c(c4)OCCO5)sc32)s1,,3.26 µM (active) and 3.65 µM (active)
C(=C\c1nc2ccccc2s1)/c1ccc2c(c1)OCO2,,2.31 µM (active)
C[C@H]1CN=C(N(C)C)N1CCC1CCCC1,2.7% (inactive),
COCCn1c(C)cc(C(=O)COc2ccc(C)nc2[N+](=O)[O-])c1C,,0.918 µM (active)
O=C(Nc1ccccc1C(=O)O)c1ccc(NC(=O)C2CC2)cc1,,4.1 µM (active)
O=[N+]([O-])c1ccc(CN2CCN(c3ccc(Cl)cc3)CC2)o1,,0.729 µM (active)
Cn1cc([N+](=O)[O-])c(C(=O)Nc2sc3c(c2C#N)CCC3)n1,,2.31 µM (active)
O=[N+]([O-])c1ccc(CN2CCN(c3ccccc3)CC2)o1,,0.818 µM (active)
Cc1ccc(S(=O)(=O)/N=C(/Sc2ccccc2C(=O)O)c2ccccc2)cc1,-19.6% (inactive),
O=C(Nc1ccc(Br)cn1)c1ccc([N+](=O)[O-])o1,,1.63 µM (active)
O=C(Nc1ncc([N+](=O)[O-])s1)c1ccc2c(c1)OCO2,,0.259 µM (active)
Clc1ccccc1CSc1nc2ccncc2[nH]1,,3.65 µM (active)

Structure (SMILES),"activity change, negative = killing",Potency
O=[N+]([O-])c1ccc(/C=N/Nc2nc(N3CCCCC3)nc(N3CCCCC3)n2)o1,,1.16 µM (active)
NC(=O)c1c(NC(=O)CCCn2cnc([N+](=O)[O-])n2)sc2c1CCCC2,,7.29 µM (active)
CC(Nc1nc(N2CCN(CCO)CC2)nc2ccccc12)c1ccccc1 (stereo not drawn),,1.03 µM (active)
Cc1ccnc(NC(=O)c2ccc3c(c2)OCO3)c1,,2.59 µM (active)
O=[N+]([O-])c1ccc(CN2CCN(c3ccc(F)cc3)CC2)o1,,1.03 µM (active)
CC(C)Cn1[nH]c2c3c(ccc2c1=O)C(=O)c1ccccc1C3=O,,1.45 µM (active)
Cc1ccc(CN=c2c([N+](=O)[O-])nn(-c3cccc(C)c3)n2O)cc1,,18.3 µM (active)
CCCC12CN3CC(C)(CN(C1)C3c1ccc([N+](=O)[O-])o1)C2=O (stereo not drawn),,1.83 µM (active)
O=C(CNc1cccc([N+](=O)[O-])c1)N/N=C/c1ccc([N+](=O)[O-])o1,,0.516 µM (active)
O=[N+]([O-])c1ccc(NCc2ccccc2N2CCC(CO)CC2)nc1,,1.45 µM (active)
C(=NN1CCCCCC1)c1ccc2ccccc2n1,,1.03 µM (active)
Cc1nc2c(nc1C)C(=O)c1ccccc1C2=O,,3.26 µM (active)
O=[N+]([O-])c1ccc(/C=C/C2=NN(c3ccccc3)C(c3ccco3)C2)o1 (stereo not drawn),,0.115 µM (active)
COc1ccc2c(c1)[n+](=O)c(C(C)=O)c(C)n2[O-],,4.1 µM (active)
Cc1ccc(NC(=O)c2ccc([N+](=O)[O-])o2)cc1S(=O)(=O)N1CCOCC1,,0.729 µM (active)
CCOC(=O)N/N=C\c1ccc([N+](=O)[O-])o1,,1.3 µM (active)
CC(=O)c1ccc(NC(=O)COC(=O)c2ccccc2N=Nc2ccc(N(C)C)cc2)cc1,,3.26 µM (active)
CN(C(=O)c1cc([N+](=O)[O-])ccc1NCc1cccnc1)c1ccccc1,-18% (inactive),
CCOC(=O)N1CCN(C(=O)c2ccc(Cl)c(NC(=O)c3cccs3)c2)CC1,19.9% (inactive),
COc1ccc(-n2nc([N+](=O)[O-])c(=NCCc3cccc(C)c3)n2O)cc1,,1.3 µM (active)
CC(=O)c1c(C)n([O-])c2cc(C)ccc2[n+]1=O,,0.818 µM (active)
